Shown are actives, neighbours in structure and some others; about 10% of the full set was active somewhere.
BAZ2B inh – inhibitors of human BAZ2B bromodomain | Q9UIF8 | AlphaScreen BAZ2B-H3K14Ac peptide displacement | Potency, µM (titrated, usually from 114 µM), usual class: inhibitors | actives 4.4% (n = 360,000) | AID 504333; further: nearly all actives have a fitted effect of over 60% in size
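AlphaScreen displacement: compounds (up to 110uM) incubated 30 min at room temperature with a preformed 50 nM BAZ2B/50 nM biotinylated H3K14Ac peptide complex in PBS pH 7.4 with Tween-20. Donor and acceptor beads at 10 ug/mL final added, 20 min light-protected before reading.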
Six1-Eya2 blk – blocks human Six1 binding to Eya2. AlphaScreen GST-Six1/His-Eya2 binding, biochemical; active compounds read low. activity change, % (no concentration beside the values). Q15475+O00167. AID 651725. actives 0.56% (n = 360,000); in the data active means activity change below about -65%; inconclusive means mostly about -30% to -63%
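GST-Six1 + His-Eya2 (5X stock: 250/500 nM); Tris pH 8.0, 300 mM NaCl, 0.05% BSA, 0.02% Tween 20; GSH donor/Ni acceptor beads; 1 h 37 °C dark; AlphaScreen readout.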
HP1b binding inh – inhibitors of HP1-beta chromodomain binding to methylated histone tails; P83916; AlphaScreen HP1-beta / biotin-H3K9me3 peptide binding; Potency, µM (highest dose often 114 µM), usual class: inhibitors; actives 0.56% (n = 390,000); further: nearly all actives have a fitted effect of over 70% in size
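Compound inhibition of the preformed complex between 50 nM HP1-beta and 50 nM biotinylated H3K9me3 peptide was read by AlphaScreen. Buffer was PBS pH 7.4 with 0.01% Tween-20. Incubations ran 30 min at room temperature, with 10 ug/mL donor/acceptor beads.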
CtBP-E1A blk – CtBP/E1A binding inhibition; AlphaScreen GST-E1A/His-CtBP binding, 1536-well; active compounds read low; activity change, % (test concentration not listed); actives 0.49% (n = 340,000); AID 651724; in the data active means activity change below about -65%; inconclusive means mostly about -30% to -63%
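In 5 uL wells, 23 nL compound meets equimolar GST-E1A and His-CtBP (5X stock 125 nM each) for 2 h, 37 °C. Beads (5X, 50 ug/mL) then 1 h, 37 °C, dark.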
G9a inh – blocks human histone lysine methyltransferase G9a; AID 504332; actives 8.8% (n = 350,000); Q96KQ7; Potency, µM (top dose mostly 102 µM), hits mostly inhibitors; G9a H3K9 monomethylation, AlphaScreen, 2 h; further: nearly all actives have a fitted effect of over 75% in size
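Signal arises when biotinylated H3K9 peptide, once monomethylated, bridges streptavidin donor and antibody-captured acceptor beads. Enzyme at 20 nM was preincubated 15 min with test compounds; peptide 500 nM and SAM 20 uM then reacted for 2 h.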
JMJD2A Tudor inh – JMJD2A Tudor domain (human) inhibition. O75164. AlphaScreen JMJD2A-Tudor / H3K4me3 peptide binding. Potency, µM (doses to about 114 µM), most hits filed as inhibitors. actives 4.4% (n = 390,000). AID 504339; further: nearly all actives have a fitted effect of over 50% in size
Numbers stand for hits; - = inactive; ? = inconclusive; . = no result shown; ! = a repeat was not active; [ ] = dose if it differs, or a comment. Unless noted, the call rests on the fitted dose curve; in most records, active means well fitted inhibition curve with a large enough effect; inconclusive means small, poorly fitted or top-dose-only effect; inactive means no such curve, though single readings can be large or run the other way.

SMILES | BAZ2B inh | Six1-Eya2 blk | HP1b binding inh | CtBP-E1A blk | G9a inh | JMJD2A Tudor inh
Cc1ccc(S(=O)(=O)N2CCOCC2)cc1NC(=O)CNCc1ccccn1 | 32µM | -69 | - | -94 | -[12.7 µM] | -[11.4 µM]
COc1cccc(C2C(C(=O)/C=C/c3ccco3)=C(O)C(=O)N2CCN2CCOCC2)c1 (stereo not drawn) | . | - | - | - | 50.1µM | -
CCOc1ccc(S(=O)(=O)N2CCN(C(=O)CN3C(=O)NC4(CCCC4)C3=O)CC2)cc1 | - | - | - | - | 31.6µM | -
C[N+]1(C)C[C@@H](O)C[C@@H]1C(=O)[O-] | . | . | . | . | -[21.5 µM] | .
CC(=O)N1CCCC1c1nc2ccccc2n1Cc1cccc(C)c1 (stereo not drawn) | - | . | - | . | ? | -
COc1ccc(C(=S)N2CCOCC2)cc1OC(=O)c1cc(OC)c(OC)c(OC)c1 | ? | - | ? | - | 7.9µM | ?
CCCCn1c(=O)n(CC(=O)Nc2ccc(C)c(Cl)c2)c(=O)c2c1ncn2Cc1ccco1 | - | - | - | - | 25µM | -
CCOc1cc(/C=N/NC(=O)c2cc(C3CC3)[nH]n2)ccc1O | - | - | - | - | 44.7µM | 50.1µM
COc1ccc2cc(CNc3ccc(OC)c(OC)c3)c(=O)n(CC(=O)Nc3ccc(C)cc3)c2c1 | - | . | - | . | 2.8µM | -
CCCC(=O)Nc1cc(C(=O)NCc2ccccc2)ccc1S(=O)(=O)c1ccc(Cl)cc1 | - | . | - | . | - | -
Oc1ccccc1C(Nc1nccs1)c1ccc2cccnc2c1O (stereo not drawn) | 28µM | -77 | - | -93 | . | 35µM
CCOc1ccccc1CNc1ccc(N2CCOCC2)c(C(=O)O)c1 | - | - | - | - | - | -
Cc1nnc(N/N=C/c2ccc(O)c([N+](=O)[O-])c2)[nH]c1=O | - | ? | - | ? | - | 3.2µM
CCc1cccc(NC(=O)CSc2nc3ccccc3nc2N2CCCCC2)c1 | - | . | - | . | - | -
Cc1cc(S(=O)(=O)NCC(c2ccc(F)cc2)N2CCN(C)CC2)ccc1F (stereo not drawn) | - | - | - | - | ? | -
O=C(O)c1ccc2c(c1)C(=O)N([C@H](Cc1ccc(F)cc1)C(=O)O)C2=O | - | . | . | . | -[12.7 µM] | -
COc1ccc(-c2cc(-c3ccc(OC)c(OC)c3)n[nH]2)c(O)c1 | - | - | - | - | ? | -
O=C1/C(=C/c2ccc(O)c([N+](=O)[O-])c2)SC(=S)N1Cc1ccccc1 | ? | - | ? | - | 3.5µM | 4µM
Cc1ccc(C(NC(=O)N2CCOCC2)C(Cl)Cl)cc1F (stereo not drawn) | - | - | - | - | 44.7µM | -
COC(=O)[C@]1(C)N[C@H](c2ccc(-c3ccc(Cl)c(Cl)c3)c(OC)c2)[C@@H]2C(=O)N(C)C(=O)[C@@H]21 | - | - | - | - | ? | 89µM
Cn1c2c(c(=O)n(C)c1=O)C(c1cccc(O)c1)CC(=O)N2 (stereo not drawn) | - | . | - | . | - | -
NC(=O)c1ccc(N2CCCCC2)c(N2C(=O)C3CC=CCC3C2=O)c1 (stereo not drawn) | 50µM | - | - | - | -[12.7 µM] | -
CCOc1cc(CNC(=O)c2ccc3c(c2)N(C)C(=O)C2CCCCN32)cc(OCC)c1OCC (stereo not drawn) | - | . | - | . | - | -
O=C(CNC1CCCCCC1)Nc1ccccc1N1CCCCC1 | ? | - | ? | - | ? | 1.4µM
CCOC(=O)c1c(CN2CCCCC2)n(C)c2cc(Br)c(O)c(CN(C)C)c12 | - | - | - | - | 35µM | -
SMILES | BAZ2B inh | Six1-Eya2 blk | HP1b binding inh | CtBP-E1A blk | G9a inh | JMJD2A Tudor inh
Cc1ccc2c(c1)nnn2C1CCN(CC(=O)c2ccc(Cl)cc2)CC1 | - | - | - | - | 45µM | -
Cc1c(CN(C)CCc2ccccc2)c(=O)n(-c2ccccc2)n1C | ? | - | ? | - | 3.98µM | 3.55µM
N#CC1=C(S)N(c2ccccc2)C(c2ccc(-c3ccccc3Cl)o2)NC1=O (stereo not drawn) | ? | - | ? | - | ? | ?
S=c1[nH]nc(-c2ccccc2)n1/N=C/c1cccs1 | - | - | - | - | 0.562µM | 17.8µM
CC(=Nc1ccccc1)C1=C(O)CC(C)(C)CC1=O | - | - | - | - | - | -
COc1ccccc1N1CCN(S(=O)(=O)c2ccc(-n3cnnn3)c(C)c2)CC1 | - | - | - | - | ? | -
COc1cc(Br)c(-c2sc(Nc3ccccc3)n[n+]2-c2ccc(F)cc2)cc1OC | ? | - | - | . | ? | 79µM
Cc1cc(=O)[nH]c(NN=C2C3CC4CC(C3)CC2C4)n1 | - | - | - | - | 2.5µM | ?
COc1ccccc1/C=C1\SC(=S)N(Nc2nc(C)cc(C)n2)C1=O | - | - | - | - | ? | -
O=C(CSc1nnc(NC(=O)C2CC(=O)N(c3ccc(F)cc3)C2)s1)NCc1ccco1 (stereo not drawn) | - | - | - | - | 45µM | ?
O=c1c2c3c(sc2n2cnnc2n1-c1ccccc1)N(Cc1ccccc1)CCC3 | - | - | - | - | 12.6µM | ?
Cc1csc2nc(COC(=O)c3ccc(NC(=O)C(C)C)cc3)cc(=O)n12 | - | . | - | . | ? | -
CCCS(=O)(=O)c1c(S(=O)(=O)CCC)c2cc(C(C)(C)C)ccn2c1C(=O)c1ccc(OC)c(OC)c1 | - | . | - | . | - | ?
CC(C)C(=O)NC(Nc1ccc(S(N)(=O)=O)cc1)C(Cl)(Cl)Cl (stereo not drawn) | - | - | - | - | - | -
CCN1CCCC1=O | . | . | . | . | - | .
CCOC(=O)c1ccccc1-c1csc(NS(=O)(=O)c2ccc(Cl)cc2)n1 | 56µM | - | - | - | - | -
COc1ccc(C)cc1Nc1nc2c(S(=O)(=O)c3cc(C)ccc3C)nnn2c2ccsc12 | - | . | - | . | - | -
CCOC(=O)c1c(-c2ccc(C)cc2)csc1NC(=O)c1cc(=O)c2cc(Cl)ccc2o1 | - | . | - | . | - | -
CCN(C(=O)c1nn(-c2ccc(OC)c(Cl)c2)c(=O)c2c1c1ccccc1n2C)c1cccc(C(F)(F)F)c1 | . | . | - | . | - | -
CCC1(c2ccccc2)NC(=O)N(CC(=O)N(C)CC(=O)Nc2ccc(F)c(F)c2F)C1=O (stereo not drawn) | - | - | - | - | -[0.501 µM] | -
CCCCN1/C(=C/c2ccc3ccccc3[n+]2CC)Sc2ccccc21 | ? | - | - | - | 32µM | 32µM
CCc1ccc(N=C2NC(=O)/C(=C/c3cc(Br)c(OCC(=O)O)c(OC)c3)S2)cc1 | 50.1µM | - | ? | - | 50.1µM | 50.1µM
NC(=O)C1CCN(c2ncccc2[N+](=O)[O-])CC1 | - | - | - | - | - | -
CCCC(=O)NC(NC(=S)Nc1ccc(S(N)(=O)=O)cc1)C(Cl)(Cl)Cl (stereo not drawn) | - | - | - | - | 44.7µM | -
CCOc1ccc(NC(=O)CC2Nc3cccc4cccc(c34)NC2=O)cc1 (stereo not drawn) | - | . | - | . | ? | ?
COc1ccccc1N(CC(=O)NC(C)(C)C)S(=O)(=O)c1cccs1 | - | - | - | - | - | 56.2µM
CCOc1ccc(C2=NC(c3ccncc3)=Nc3ccc(C)cc3N2)cc1OCC | ? | . | - | . | - | ?
